For 93 compounds, inhibition results are on record in PubChem BioAssay AID2069 (Sanford-Burnham Center for Chemical Genomics, 2009).

In all, about 1,200 compounds went through this assay and about 210 (18%) were called active. These entries were drawn from the full list. A number with no mark means an inactive call. No stated cut-off is given here; in the data, active means inhibition above about 30%; inactive means the rest.

This test is described as follows: fluorescence readout artefact check – biochemical, HTRF, uHTS, artefact control for SUMOylation inhibitor project, confirmation (AID 2069). The note with it: HTRF interference counterscreen, at 35 µM, hits give high values. A general note: In TR-FRET formats the signal depends on donor and acceptor labels being close together.
For `C[n+]1cccc2c(Br)ccc([O-])c21`, the inhibition (as a rule, the drop in the measured response relative to a control, in per cent) was -20.8%.

Regarding `CCOC(=O)c1c2ccc(OCC(=O)N/N=C/c3ccc(C)cc3)cc2n2ccccc12`, the inhibition was 19.8%.

With `CCOC(=O)C1CCCN(c2cc(NCCCO)c([N+](=O)[O-])c3nonc23)C1` (stereo not drawn), the inhibition is -8.1%.

Consider `Cc1oc(-c2ccc(F)cc2)cc1-c1nn2c(-c3ccoc3C)nnc2s1`, for which the inhibition was -3.45%.

On to `COc1ccccc1C(=O)Nc1ccc(-c2nnn(CC(=O)NCc3ccco3)n2)cc1`, for which the inhibition was 13.7%.

Turning to `O=C(CNc1cccc2ccccc12)N/N=C/c1ccc([N+](=O)[O-])cc1`, the inhibition was -4%.

As for `Nc1c(C(=O)NCc2ccco2)c2nc3ccccc3nc2n1CCc1ccccc1F`, the inhibition is 15.7%.

Regarding `CCOC(=O)N1CCC(c2cc(=O)n(-c3ccccc3)[nH]2)CC1`, the inhibition was 2.2%.

On to `CCCCn1c(NC(=O)c2ccccc2Cl)c(C#N)c2nc3ccccc3nc21`, for which the inhibition is 20.8%.

`Cn1c(-c2ccc(C=O)s2)nc2ccccc21`: the inhibition was 49.1% (active).

As to `O=C(NCc1ccco1)Nc1ccc2snnc2c1`, the inhibition is 38.8% (active).

As for `C=CCn1c(N)c(C(=O)Nc2cccc(C)c2)c2nc3ccccc3nc21`, the inhibition was 6.4%.

For the compound `COc1ccc2nc(-c3ccco3)c(-c3ccco3)nc2c1`, the inhibition was 33.1% (active).

Consider `Cc1c(N2C(=O)c3ccc4c5c(ccc(c35)C2=O)CC4)c(=O)n(-c2ccccc2)n1C`, for which the inhibition was 39.8% (active).

On to `O=C(Cc1ccccc1Cl)NC1(O)C(=O)c2ccccc2C1=O`, for which the inhibition is -30.6%.

Take `S=C(Nc1ccc2nsnc2c1)NC1CCCCC1`: the inhibition is 10.2%.

On to `O=[N+]([O-])c1cccc(C=Nc2cccc3ccccc23)c1O`, for which the inhibition is 29.6%.

For `Cn1c(C(=O)N2CCN(C(=O)c3ccco3)CC2)cc2c(=O)n3ccccc3nc21`, the inhibition was 57.9% (active).

Consider `COc1ccccc1NC(=O)c1sc2nc(-c3ccco3)ccc2c1N`, for which the inhibition was 26.8%.

Consider `CCC(=O)OCCNc1cc(Sc2nccn2C)c2nonc2c1[N+](=O)[O-]`, for which the inhibition was 8.05%.

With `Cc1ccc(N=C2NC(=O)/C(=C\c3ccco3)S2)cc1`, the inhibition is -0.45%.

As to `CC(NC(=O)OC(C)(C)C)C(=O)Oc1ccc2ccc(=O)oc2c1` (stereo not drawn), the inhibition was 25.8%.

On to `Cn1c(=O)cc(C(=O)N/N=C/c2ccc(Cl)cc2)[nH]c1=O`, for which the inhibition is -5.8%.

In the case of `CC1=NN(c2ccccc2)C(=O)/C1=C\c1ccc(Br)s1`, the inhibition is -10.7%.

As for `N#Cc1c(-c2ccccc2)nc(SCC(=O)N2c3ccccc3Sc3ccccc32)[nH]c1=O`, the inhibition was 15.3%.

In the case of `COC(=O)/C(=C\Nc1ccc(Cl)cc1Cl)NC(=O)c1ccc(OC)cc1`, the inhibition is 0.3%.

As for `O=c1c(-c2ccccc2)coc2c(CN3CCCC3)c(O)ccc12`, the inhibition is 42% (active).

With `COc1ccccc1C1Nc2cccc3cccc(c23)N1`, the inhibition was -18.4%.

Take `O=C(Nc1ccc2nc3ccccc3nc2c1)c1ccc(Br)cc1`: the inhibition is 20.6%.

Turning to `CC(=O)C1=C(C)OC2(O)c3ccccc3C(=O)C12O` (stereo not drawn), the inhibition is -21.7%.

Regarding `CC(=O)Nc1ccc(NC(=O)Cn2c(-c3ccc(F)cc3)cnc2SCC(=O)Nc2c(C)cccc2C)cc1`, the inhibition is -6.5%.

For the compound `CC(C)N1C(=O)CC(Nc2cccc3cccc(N)c23)C1=O` (stereo not drawn), the inhibition was -13.8%.

`CC(C)c1ccc(NC(=S)Nc2cccc3ccccc23)cc1`: the inhibition was -7.9%.

For `CC1CCCN(C2=C(NS(=O)(=O)c3ccc(Br)cc3)C(=O)c3ccccc3C2=O)C1` (stereo not drawn), the inhibition is -7.35%.

Take `O=C(NN1C(=O)CSC1=S)C(=O)NN1C(=O)CSC1=S`: the inhibition is 32.4% (active).

Regarding `O=C(O)c1cccc([N+](=O)[O-])c1C(=O)Nc1cccc2ccccc12`, the inhibition was -3.8%.

In the case of `Cc1cccc2c(N=Nc3ccc(S(=O)(=O)Nc4cccc(Cl)c4)cc3[N+](=O)[O-])c(O)[nH]c12`, the inhibition was -2.75%.

With `COc1ccc(CCNC(=O)c2ccc3nc(-c4ccco4)c(-c4ccco4)nc3c2)cc1OC`, the inhibition was 13.3%.

As for `Nc1ccc2nn(-c3cccc4ccccc34)nc2c1`, the inhibition is 64.5% (active).

On to `COc1ccccc1/C=N/Nc1cc(N(C)C)nc(N(C)C)n1`, for which the inhibition was 11.9%.

Regarding `Oc1ccc(N=Cc2ccc(OCc3ccccc3)cc2)cc1`, the inhibition was -5.35%.

Take `COc1cc(NC(=O)c2cnc(N)s2)cc(C(=O)Nc2cccc(C(F)(F)F)c2)c1`: the inhibition was 8.1%.

Regarding `CCOc1ccc(C=Nc2cccc3ncccc23)cc1`, the inhibition is -2.35%.

Consider `COc1ccccc1NC(=O)Cn1c(O)c(N=NC(=O)c2ccccc2O)c2ccccc21`, for which the inhibition is 2.2%.

Take `COc1ccc2c(c1)-c1nc(/N=C/c3cccc(OC)c3O)sc1CC2`: the inhibition was 1.05%.

Consider `CN(C)c1cc(Cl)c2nonc2c1N`, for which the inhibition is 4.85%.

`Cc1[nH]n(-c2ncc(-c3ccccc3)s2)c(=O)c1C(c1ccc(Cl)cc1)C(C#N)C#N` (stereo not drawn): the inhibition was -20.6%.

For the compound `CCOc1cccc2cc(-c3nnc(NCc4ccco4)s3)c(=O)oc12`, the inhibition is 26.9%.

As for `Cc1[nH]n(-c2ccccc2)c(=O)c1/C=N/N(C)c1ccccc1`, the inhibition was -31.9%.

As for `CCN(c1ccccc1)c1cc2ccccc2c(=O)[nH]1`, the inhibition is 37% (active).

With `Nc1ncnc2c1ncn2C1OC(COP(=O)(O)O)C(O)C1O` (stereo not drawn), the inhibition was -7%.

Turning to `Cc1cc2oc(C(=O)Nc3ccc(S(=O)(=O)Nc4nccs4)cc3)cc(=O)c2cc1Cl`, the inhibition was -9.2%.

As for `COc1cccc2c1C(=O)c1ccc3ccccc3c1C2=O`, the inhibition was 5.5%.

`COc1ccc(C(=O)CSc2nnc(-c3ccco3)c(-c3ccco3)n2)cc1`: the inhibition was -2.15%.

Regarding `Cc1ccc(N2CCN(Cc3ccccc3)CC2=O)c(C)c1`, the inhibition is -6.45%.

With `O=C(Nc1cccc2cccc(NC(=O)c3ccco3)c12)c1ccco1`, the inhibition was -6.45%.

With `Cc1ccc(C)c(S(=O)(=O)C(C#N)c2nc3ccccc3nc2N2CCCC2)c1` (stereo not drawn), the inhibition was 1.8%.

Regarding `CC(=O)c1ccc(NC(=O)Nc2cccnc2)cc1`, the inhibition was 41.8% (active).

With `Cc1[nH][nH]c(=O)c1C(c1ccc(-c2ccc(C(=O)O)cc2)o1)c1c(C)[nH][nH]c1=O`, the inhibition was 0.5%.

For the compound `N#C/C(=C/c1ccc(-c2cc(C(=O)O)cc(C(=O)O)c2)o1)c1nc2ccccc2s1`, the inhibition was 13.9%.

Consider `Cc1ccccc1N=Cc1cccc(O)c1O`, for which the inhibition is -6.55%.

As to `CCOC(=O)C1CCN(C2=C(NS(=O)(=O)c3ccc(Br)cc3)C(=O)c3ccccc3C2=O)CC1`, the inhibition was -7.95%.

Regarding `CN(C)c1cc(Nc2cccc(O)c2)c([N+](=O)[O-])c2nonc12`, the inhibition is -1.05%.

`Cn1c(=O)c(Nc2ccc(O)cc2)c2c3c(cccc31)C(=O)c1ccccc1-2`: the inhibition is -3.25%.

On to `CC(C)Cn1c(N)c(C(=O)NCc2cccs2)c2nc3ccccc3nc21`, for which the inhibition is 25.2%.

As for `Cc1ccc(CSc2nnc(SCC(=O)N/N=C/c3c[nH]c4ccccc34)s2)cc1`, the inhibition is -3.9%.

Consider `COCCCn1c(C(=O)N2CC(C)OC(C)C2)cc2c(=O)n3ccccc3nc21` (stereo not drawn), for which the inhibition was 46.4% (active).

For the compound `CC(NC(=O)Nc1ccc(O)cc1)(C(F)(F)F)C(F)(F)F`, the inhibition was 1.45%.

In the case of `COc1cc2c(-c3ccc(O)cc3)nc3c(c(C)nn3-c3ccccc3)c2cc1OC`, the inhibition is 9.45%.

On to `Cc1ccc(S(=O)(=O)C(C#N)c2nc3ccccc3nc2N2CC(C)OC(C)C2)cc1C` (stereo not drawn), for which the inhibition was 4.8%.

In the case of `CN(CCC#N)C(=O)COC(=O)c1c2c(nc3ccccc13)/C(=C/c1ccco1)CC2`, the inhibition was 36.5% (active).

For the compound `Cc1ccc(NC(=O)Nc2cccn(Cc3c(F)cccc3Cl)c2=O)cc1`, the inhibition is 3.65%.

As to `CC(C)(C)c1cnnn1-c1cccc([N+](=O)[O-])c1`, the inhibition was 6.3%.

For the compound `COc1ccc2nc(/C(C#N)=C\c3ccc(C(=O)O)cc3)[nH]c2c1`, the inhibition was 47.6% (active).

For `CCOc1cc(C2c3c(oc4ccccc4c3=O)C(=O)N2c2nccs2)ccc1O` (stereo not drawn), the inhibition was -2.15%.

Regarding `O=C1C(NS(=O)(=O)c2cccs2)=C(N2CCN(c3cccc(C(F)(F)F)c3)CC2)C(=O)c2ccccc21`, the inhibition is -7.25%.

In the case of `CC1=C(C#N)C(=O)NC(=O)/C1=C\c1ccc(-c2cc(C)c(C)cc2[N+](=O)[O-])o1`, the inhibition is 9.4%.

For `CN(c1ccccc1)c1ccc(/C=C(\CCC(=O)O)c2nc3ccccc3s2)cc1[N+](=O)[O-]`, the inhibition is 7.85%.

As to `CN(C)CCNS(=O)(=O)c1ccc2c3c(cccc13)C(=O)N2`, the inhibition was 60.6% (active).

For `COc1ccc(C2=NN(C(=O)c3cccs3)C(c3ccccc3O)C2)cc1` (stereo not drawn), the inhibition is 8.65%.

As for `C=CCn1c(NC(=O)c2ccc(Br)o2)c(S(=O)(=O)c2ccccc2)c2nc3ccccc3nc21`, the inhibition was 8.1%.

In the case of `O=C(Nc1nnc(-c2ccccc2SCc2ccccc2)s1)Nc1ccccc1F`, the inhibition is 6.45%.

Consider `Cc1ccc(N2CSC3=C(C#N)C(c4cccs4)CC(=O)N3C2)cc1` (stereo not drawn), for which the inhibition was -28.4%.

As to `COc1ccc(C2C(C(C)=O)=C(O)C(=O)N2C)c(OC)c1` (stereo not drawn), the inhibition was -3.35%.

Turning to `O=C(Cc1cc(=O)[nH][nH]1)N/N=C/c1cccc2ccccc12`, the inhibition was -6.95%.

For the compound `Cc1cc(C)cc(NC(=S)Nc2cccc3ccccc23)c1`, the inhibition was -13.7%.

For the compound `O=C(Cc1cccc2ccccc12)NN1C(=O)/C(=C\c2cccnc2)SC1=S`, the inhibition is -7.8%.

With `NN1C(=O)/C(=C\c2ccco2)SC1=S`, the inhibition is 4.75%.

Regarding `O=C(COC(=O)c1cc(NS(=O)(=O)c2cccs2)ccc1O)Nc1cc(Cl)ccc1Cl`, the inhibition is 13.8%.

`Cc1ccc(C2=NN(C(=O)CCC(=O)O)C(c3cn(-c4ccccc4)nc3-c3ccc(C)cc3)C2)cc1` (stereo not drawn): the inhibition is 23.6%.

For `CCN(CC)C(=O)c1sc2nc(-c3ccncc3)[nH]c(=O)c2c1C`, the inhibition is 47.2% (active).

Regarding `Cc1ccc2[nH]c3c(c2c1)CN(C(=O)CN1CCN(c2cccc(C)c2C)CC1)CC3`, the inhibition is 12.8%.

Take `O=S(=O)(Nc1ccc(O)c2ccccc12)c1cccs1`: the inhibition is -16.9%.
